Laboratory results as given in PubChem BioAssay (NCATS).
Inconclusive results are not listed. Values without a mark were called inactive. Calls come from the whole dose curve; as a rule, active = well fitted activation curve with a large enough effect; inconclusive = small, poorly fitted or top-dose-only effect; inactive = flat fitted curve, though single readings scatter.

Assay: Cellular Toxicity (caspase-3) Jurkat (AID 655);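 note: cells exposed to compound for 16 h at 37 °C before reading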
Settings: Jurkat caspase-3 activation, luminescence; caspase-3 activation: at 92.2 µM (top of the series), DMSO = 0%, tamoxifen = 100%
Outline: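 Caspase 3/7 activation is scored as increased luminescence in Jurkat cells cultured with compound for 16 hours in complete medium. AC50 values come from Hill fits of qHTS concentration-response data normalized to DMSO and 100 uM tamoxifen controls.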
Compound `Nc1ccccc1S(=O)(=O)O` has a caspase-3 activation of 1.01%.
With `c1ccsc1` the caspase-3 activation was 0.61%.
For `FC(F)(F)c1ccccc1Cl`, the caspase-3 activation was 2.68%.
Work on `O=C1NC(=O)c2cc([N+](=O)[O-])ccc21` yielded a caspase-3 activation of 0.91%.
`Cc1c(C(=O)O)cccc1[N+](=O)[O-]` gave a caspase-3 activation of 1.11%.
In the case of `C[C@@H]1O[C@@H](O[C@@H]2[C@@H](O)[C@H](OCCc3ccc(O)c(O)c3)O[C@H](CO[C@@H]3O[C@H](CO)[C@@H](O)[C@H](O)[C@H]3O)[C@H]2OC(=O)/C=C/c2ccc(O)c(O)c2)[C@H](O)[C@H](O)[C@H]1O`, the caspase-3 activation is reported as -3.29%.
Work on `O=Cc1ccc(C(=O)O)cc1` yielded a caspase-3 activation of 0.522%.
In the case of `NC(=O)CCCCC(N)=O`, the caspase-3 activation is reported as 2.15%.
Compound `CCc1ccccc1` has a caspase-3 activation of 1.71%.
`CCNc1ccccc1` gave a caspase-3 activation of 0.137%.
In the case of `C=Cc1ccc(C=C)cc1`, the caspase-3 activation is reported as -0.456%.
Compound `Cc1ccccc1C(N)=O` has a caspase-3 activation of 1.13%.
Work on `CCCCC(=O)N(C)C` yielded a caspase-3 activation of -0.841%.
With `CC#N` the caspase-3 activation was 1.05%.
For `CC(=O)CCc1ccccc1`, the caspase-3 activation was -1.19%.
Work on `C=C(C)C1CC=C(C)C(OC(C)=O)C1` (stereo not given) yielded a caspase-3 activation of 0.979%.
`Nc1cccc2c(=O)[nH][nH]c(=O)c12` gave a caspase-3 activation of 0.167%.
Compound `CC(=O)c1cc(C)oc1C` has a caspase-3 activation of 0.691%.
In the case of `C=CCOC(=O)COCCC(C)C`, the caspase-3 activation is reported as -0.573%.
`C=CCOC(=O)CCCCCCCC` gave a caspase-3 activation of -0.392%.
With `NC(=S)NNC(N)=S` the caspase-3 activation was 0.7%.
In the case of `CSCCC=O`, the caspase-3 activation is reported as -1.33%.
Compound `CCC(C)O` (stereo not given) has a caspase-3 activation of 0.184%.
With `CCCC(C)CO` (stereo not given) the caspase-3 activation was 0.921%.
With `CCC(=O)/C=C/C1C(C)=CCCC1(C)C` (stereo not given) the caspase-3 activation was 2.94%.
`C=CCCCCCC` showed a caspase-3 activation of -1.08%.
`CC(C)=CCl` gave a caspase-3 activation of -0.417%.
With `Nc1ccc([N+](=O)[O-])c(N)c1` the caspase-3 activation was 0.952%.
`CC(=O)Nc1ccccc1C` gave a caspase-3 activation of 1.08%.
`CCCCCCCCN` gave a caspase-3 activation of 1.3%.
With `CC(CCl)OC(C)CCl` (stereo not given) the caspase-3 activation was 1.36%.
With `O=[N+]([O-])c1ccccc1CCO` the caspase-3 activation was 0.961%.
Compound `Cc1cc(C)cc(O)c1` has a caspase-3 activation of 0.986%.
In the case of `Cc1ccc(C#N)cc1`, the caspase-3 activation is reported as 0.554%.
For `[O-]/[N+](=N\O)c1ccccc1`, the caspase-3 activation was -1.18%.
For `CC(=O)Nc1cccc(N)c1`, the caspase-3 activation was 1.66%.
Compound `CCCCC(CC)CO` (stereo not given) has a caspase-3 activation of 0.69%.
Compound `CC(=O)c1ccccc1[N+](=O)[O-]` has a caspase-3 activation of 0.506%.
In the case of `Nc1cc(Cl)c([N+](=O)[O-])cc1O`, the caspase-3 activation is reported as 1.7%.
With `O=C(O[C@@H](C(=O)O)[C@@H](OC(=O)c1ccccc1)C(=O)O)c1ccccc1` the caspase-3 activation was 1.56%.
